From PubChem BioAssay (NCATS) come the findings set out here.

Some of the results follow. Inconclusive results are not listed. Activity calls are given as the source filed them. How the source made its calls: active means clear falling dose curves in both reporters; inconclusive means both reporters move, but less clearly or upward; inactive means either reporter flat; the % is the FLuc reporter signal.
Potency means the concentration at half of the fitted maximal effect.

The nature of the assay: Cell-based coincidence reporter assay to measure PMP22 gene transcription in S16 Pmp22-F2sN cells - Confirmatory screen (AID 1508646). As to conditions: S16 Schwann cells Pmp22-F2sN, dual luciferase, 24 h; series mostly up to 57.5 µM. From the text: Assay Provider: Jim Inglese Ph.D. National Center for Advancing Translational Science, National Institutes of Health, Rockville, MD CMT is a heterogeneous group of neurological disorders that affect approximately 1 in 2,500 people. In particular, the most common form of CMT, CMT1A is genetically linked to the duplication of the PMP22 gene which leads to Schwann cell overexpression, thus manifesting itself as a typical case of dose-sensitive diseases. To identify small molecule compounds that can mediate the expression of PMP22 we developed a phenotypic assay screening strategy by utilizing genome editing techniques to construct Schwann cell lines containing novel reporter technology to monitor the transcriptional or translational regulation of PMP22. For high sensitivity we use a bioluminescent reporter system embedded in the 3' UTR of the PMP22 gene (S16(c9) Pmp22-F2sN) to identify compounds that inhibit gene expression. […] We can further discriminate the effect of all transcriptionally active molecules on PMP22 translation or stability with an assay that incorporates a short NLuc peptide (HiBiT) at the C-terminus of expressed PMP22 (S16(f8) PMP22-HiBiT) allowing alpha complementation and luminescence detection of membrane-associated PMP22 protein. These assays were screened against the NCATS Sytravon Library Collection. Miniaturization of these assays to 1536-well plate format for quantitative high throughput screening (qHTS) yielded rich data sets immediately from the qHTS assay (S16(c9) Pmp22-F2sN), when compared with data from a cell viability assay (Cell TiterGlo) to identify compounds that decreased the output signals through cellular toxicity to streamline the selection process of actives for subsequent characterization using the HiBiT assay (S16(f8) PMP22-HiBiT).
Cell-based coincidence reporter assay to measure PMP22 gene transcription in S16 Pmp22-F2sN cells PROTOCOL TABLE (format as described by Inglese J, Shamu CE and Guy RK. 2007) SEQUENCE No. (e.g., 1, 2, 3, etc.); PARAMETER (e.g., Cells, Incubation, Reagent, etc.); VALUE and DESCRIPTION. 1. Cells. Add 500-1,000 cells in 4 uL in growth media (DMEM High Glucose, No Phenol Red media + 10% heat-inactivated FBS + 1% Pen/Strep supplemented media) per well into Greiner 1536-well white/solid bottom high base, TC-treated plates. 2. Compounds. Library compounds and controls added at 23nL per well, transferred by Pin Tool. 3. Incubation. Incubate plates at 37C, 5% CO2, 95% RH for 24 h. 4. Reagent. Add 3.5uL Nano-Glo Dual-Luciferase Reporter Assay System reagent 1: Lysis and FLuc reagent per well of Greiner 1536-well plates. 5. Incubation. Incubate plates at room temperature for 10 min., protect from light. 6. Detector. FLuc luminescence measured using CCD-based camera (Viewlux). 7. Reagent. Add 3.5uL Nano-Glo Dual-Luciferase Reporter Assay System reagent 2: Stop&Glo reagent per well of Greiner 1536-well plates. 8. Incubation. Incubate plates at room temperature for 10 min., protect from light. 9. Detector. NLuc luminescence measured using CCD-based camera (Viewlux). NOTES (numbers refer to Sequence numbers above; values are from representative experiments) 6. Luminescence Read #1 (FLuc): Clear filter; Exposure = 10 sec, Gain = High, Speed = Slow, Binning = 2X 9. Luminescence Read #2 (NLuc): Clear filter; Exposure = 1 sec, Gain = High, Speed = Slow, Binning = 2X REFERENCES: 1. Inglese J, Shamu CE and Guy RK, Reporting data from high throughput screening of small molecule libraries, Nature Chemical Biology, 2007, 3(8): 438-441. doi.org/10.1038/nchembio0807-438 2. Yasgar A, Shinn P, Jadhav A, Auld DS, Michael S, Zheng W, Austin CP, Inglese J and Simeonov A, Compound Management for Quantitative High-Throughput Screening. J. Assoc. Lab. Auto., 2008, 13: 79-89. doi: 10.1016/j.jala.2007.12.004
In general terms: In a reporter assay the amount or activity of a reporter protein is the signal.
On to `Cc1ccccc1CNC(=O)CSc1nnc(C)c2c(C)n(-c3ccccc3)nc12`, for which the Potency is 16.3 µM (active).

In the case of `COc1cccc(NC(=O)CSC2=Nc3ccccc3C3=NC(CC(=O)NC4CCCCC4)C(=O)N23)c1` (stereo unspecified), the Potency result was “inactive”.

On to `Cc1ccc(CCNC(=O)C2CCN(c3nnc(-n4cccc4CNc4ccc(C)cc4)s3)CC2)cc1`, for which the Potency was 15.1 µM (active).

Consider `Cc1cc(OCC(=O)NCC2(N(C)C)CCCCC2)cc(C)c1Cl`, for which the Potency entry is “inactive”.

As for `Cc1sc(C2C(C#N)=C(N)N(c3cccc(Cl)c3)C3=C2C(=O)CCC3)cc1CN1CCOCC1` (stereo unspecified), the Potency result is “inactive”.

Consider `Cc1ccc(NC(=O)c2nc(S(=O)(=O)Cc3cccc(C)c3)ncc2Cl)cc1`, for which the Potency was 13.1 µM (active).

As to `CCOC(=O)C1CCN(C(=O)CSc2c3c(nc4ccc(Cl)cc24)CCCC3)CC1`, the Potency was 17.3 µM (active).

For `CCCCOc1ccc(CN2C(=O)C(=O)c3cc(Br)cc(C)c32)cc1OC`, the Potency was 10.9 µM (active).

`Cc1cc(F)ccc1NS(=O)(=O)c1ccc(-n2cccn2)cc1`: the Potency result was “inactive”.

For `CCOc1ccc(NC(=O)c2c(NC(=O)Cc3ccccc3)sc3c2CCC(C)C3)cc1` (stereo unspecified), the Potency is 16.5 µM (active).

On to `COc1ccccc1-c1cc(C(F)(F)F)nc(S(=O)(=O)CCCC(=O)Nc2ccc(F)cc2F)n1`, for which the Potency is 15.3 µM (active).

Regarding `O=C(c1ccc2c(c1)N(Cc1ccc(F)cc1)C(=O)c1ccccc1S2(=O)=O)N1CCN(c2ccccn2)CC1`, the Potency result is “inactive”.

Consider `CCc1ccc(NC(=O)CN2CCSc3ccc(S(=O)(=O)N4CCCC4)cc32)cc1`, for which the Potency result was “inactive”.

On to `COc1ccccc1Nc1c2c(nc3ccc(NC(=O)/C=C/c4cc(OC)c(OC)c(OC)c4)cc13)CCCC2`, for which the Potency is 12.2 µM (active).

For `O=C(CCS(=O)(=O)c1ccccc1)N(Cc1cccnc1)c1nc2c(F)cccc2s1`, the Potency is 12.3 µM (active).

With `CCCS(=O)(=O)c1ncc(Cl)c(C(=O)Nc2scc(-c3ccccc3)c2C(=O)OCC)n1`, the Potency is 10.4 µM (active).
